The sample as a whole holds a higher share of hits than the screen did.
Pf apPOL block: Pf-apPOL DNA polymerase inhibition; Recombinant Pf-apPOL, molecular beacon fluorescence, 1.5 h; 210,000 tested, 0.25% active; inhibition, % at 10 µM
mHTT-CaM PPI inh: mHTT-calmodulin interaction abrogation; AID 1671202; P42858; AlphaScreen His-mHTT/GST-CaM binding, luminescence; 190,000 tested, 3.6% active; inhibition, % at 15 µM
Numbers stand for hits. No stated cut-off is given here; in the data, active means inhibition above about 50%; inactive means the rest.

`COc1ccc(C(C#N)N2CCN(C(C#N)c3ccc(OC)c(OC)c3)CC2)cc1OC` (stereo unspecified) gave Pf apPOL block inactive and mHTT-CaM PPI inh inactive.
`O=C(NCCc1ccccc1Cl)c1cc2n(n1)CCCN(Cc1cccc(F)c1)C2=O` gave Pf apPOL block inactive and mHTT-CaM PPI inh inactive.
CC1(C)C(CNC(=O)N2CCCCC2)CC1CNC(=O)N1CCCCC1 (stereo unspecified) was read as Pf apPOL block inactive and mHTT-CaM PPI inh inactive.
`CN1C(=O)/C(=C2\SC(=Nc3ccccc3)N(c3ccccc3)C2=O)c2ccccc21` gave mHTT-CaM PPI inh inactive.
O=C(Nc1ccc([N+](=O)[O-])cc1)N1CCN(c2ccccn2)CC1 was read as Pf apPOL block inactive and mHTT-CaM PPI inh inactive.
`c1ccc(OCCCOc2ccccc2)cc1` gave Pf apPOL block inactive and mHTT-CaM PPI inh inactive.
`CC(NC(=O)C(=O)Nc1cccnc1)c1ccccc1` (stereo unspecified) gave Pf apPOL block inactive and mHTT-CaM PPI inh inactive.
`CC(C)CCNC(=O)C1(C)CCC(=O)N1CCCN1CCN(c2cccc(Cl)c2)CC1` (stereo unspecified) gave Pf apPOL block inactive and mHTT-CaM PPI inh inactive.
Screening O=C(CN1C(=O)/C(=C/c2cccc(Cl)c2)Sc2ccccc21)NCCN1CCCCCC1 returned Pf apPOL block inactive and mHTT-CaM PPI inh 54.
Screening Cc1noc(C)c1S(=O)(=O)NC(C)Cc1ccco1 (stereo unspecified) returned Pf apPOL block inactive and mHTT-CaM PPI inh inactive.
`Cc1ccsc1/C=C1\CC/C(=C\c2sccc2C)C1=O` gave Pf apPOL block inactive and mHTT-CaM PPI inh inactive.
For COc1ccccc1NC(=O)c1ccc(F)cc1 the results were Pf apPOL block inactive and mHTT-CaM PPI inh inactive.
Screening O=[N+]([O-])c1cccc(Nc2nc(-c3ccc(Cl)cc3Cl)nc3ccccc23)c1 returned Pf apPOL block inactive and mHTT-CaM PPI inh inactive.
O=[N+]([O-])c1ncn(CNc2cc(Br)cc3cccnc23)n1 was read as Pf apPOL block inactive and mHTT-CaM PPI inh 65.0.
COc1ccc(-c2csc(=NCCO)n2-c2ccccc2)cc1 was read as Pf apPOL block inactive and mHTT-CaM PPI inh inactive.
Screening O=C(Cc1ccc([N+](=O)[O-])cc1)c1ccc(Br)cc1O returned Pf apPOL block inactive and mHTT-CaM PPI inh inactive.
`Cc1cc[n+](C2C(c3ccc(Br)cc3)C(C#N)=C(S)NC2(O)C2CC2)cc1` (stereo unspecified) gave Pf apPOL block inactive and mHTT-CaM PPI inh 89.0.
Cc1cccc(-n2cc(C3CCN(C(=O)NCc4ccco4)CC3)cn2)c1 was read as Pf apPOL block inactive and mHTT-CaM PPI inh inactive.
For O=C1Nc2ccccc2OC1C(=O)N1CCN(c2ccc(F)cc2)CC1 (stereo unspecified) the results were Pf apPOL block inactive and mHTT-CaM PPI inh inactive.
For CC1(c2ccccc2)CC(C)(C)N(C(=O)C(F)(F)F)c2ccccc21 (stereo unspecified) the results were Pf apPOL block inactive and mHTT-CaM PPI inh inactive.
For Cc1ccc(CNc2ccc3c(c2)OCO3)c(C)c1 the results were Pf apPOL block inactive and mHTT-CaM PPI inh 100.
For Cn1cc(C(=O)N2CCN(c3ccccn3)CC2)c2cccnc21 the results were Pf apPOL block inactive and mHTT-CaM PPI inh inactive.
`COc1cccc2cc(-c3nc4ccccc4[nH]3)c(=Nc3ccc(C(N)=O)cc3)oc12` gave Pf apPOL block inactive and mHTT-CaM PPI inh inactive.
For O=C1NC(c2cccc(F)c2)Nc2sc3c(c21)CCC3 (stereo unspecified) the results were Pf apPOL block inactive and mHTT-CaM PPI inh inactive.
For COc1ccc(-c2cc(OC)c3c(C)oc(C)c3c(=O)c2)cc1 the results were Pf apPOL block inactive and mHTT-CaM PPI inh 54.0.
`C=CCN1C(=O)C(O)(CC(=O)c2ccc3c(c2)CCCC3)c2ccccc21` (stereo unspecified) gave Pf apPOL block inactive and mHTT-CaM PPI inh 57.
For Cc1cc([N+](=O)[O-])nn1CCCC(=O)Nc1cc(Oc2ccc3c(c2)CCC3)cc([N+](=O)[O-])c1 the results were Pf apPOL block inactive and mHTT-CaM PPI inh inactive.
`CCc1nc(N2CCCC2=O)sc1C(=O)N1CCN(c2cccc(C)c2C)CC1` gave Pf apPOL block inactive and mHTT-CaM PPI inh 64.
Screening Cc1ccc(C)c(N2CCN(C(=O)c3ccc4c(c3)nc3n4CCCC3)CC2)c1 returned Pf apPOL block inactive and mHTT-CaM PPI inh 84.
For O=C(CSc1nnnn1-c1ccc2ccccc2c1)NCc1ccccc1 the results were Pf apPOL block inactive and mHTT-CaM PPI inh inactive.
For O=C(CCCN1C(=O)c2cccnc2C1=O)NC(c1ccccc1)c1ccccc1 the results were Pf apPOL block inactive and mHTT-CaM PPI inh inactive.
CCOC(=O)Oc1c(Cl)cc2oc(=O)sc2c1Cl was read as Pf apPOL block inactive and mHTT-CaM PPI inh 77.
N#Cc1ccc(-c2ccccc2)[nH]c1=O was read as Pf apPOL block inactive and mHTT-CaM PPI inh inactive.
COc1cccc(NC(=O)c2ccc(-c3ccc(Br)cc3)o2)c1 was read as Pf apPOL block inactive and mHTT-CaM PPI inh inactive.
For NCCNC(=O)c1c(O)c2cccc3c2n(c1=O)CC3 the results were Pf apPOL block inactive and mHTT-CaM PPI inh inactive.
For Oc1ccc(Br)cc1C=Nc1c(-c2ccco2)nc2ccccn12 the results were Pf apPOL block inactive and mHTT-CaM PPI inh 62.0.
C=CSc1sc(Cl)c(N2CCCC2)c1[N+](=O)[O-] was read as Pf apPOL block inactive and mHTT-CaM PPI inh 75.0.
`CC(=O)Nc1ccc(NC2=CC(=NS(=O)(=O)c3ccccc3)c3ccccc3C2=O)cc1` gave Pf apPOL block inactive and mHTT-CaM PPI inh 71.
COc1ccc(-c2nc[nH]c2[N+](=O)[O-])cc1[N+](=O)[O-] was read as Pf apPOL block inactive and mHTT-CaM PPI inh inactive.
Cc1nc2nc(SCC(=O)N3CCCC3)nn2c(C)c1Cc1ccccc1Cl was read as Pf apPOL block inactive and mHTT-CaM PPI inh inactive.
For O=C(CSc1nnc(COc2ccccc2)n1-c1ccccc1)NC1CCCCC1 the results were Pf apPOL block inactive and mHTT-CaM PPI inh inactive.
For COc1cc(NCc2cc(OC)c(O)c([N+](=O)[O-])c2)cc(OC)c1 the results were Pf apPOL block inactive and mHTT-CaM PPI inh 64.7.
For Cc1ccccc1-c1nc2cc(NC(=O)c3ccccc3[N+](=O)[O-])ccc2o1 the results were Pf apPOL block inactive and mHTT-CaM PPI inh inactive.
For O=[N+]([O-])c1cc(Oc2ccc3c(c2)CCC3)cc(-n2cnnn2)c1 the results were mHTT-CaM PPI inh 50.8.
`O=C(c1ccc(-c2ccsc2)nc1)N1CCCC1` gave Pf apPOL block inactive and mHTT-CaM PPI inh inactive.
COc1ccc(-c2csc(Nc3ccc(O)cc3)n2)cc1OC was read as Pf apPOL block inactive and mHTT-CaM PPI inh 70.7.
Screening O=C(CCCOc1ccc(Cl)cc1)Nc1nccs1 returned Pf apPOL block 52 and mHTT-CaM PPI inh inactive.
`COCC(=O)N1CCC(c2cnn(-c3cccc(C)c3)c2)CC1` gave Pf apPOL block inactive and mHTT-CaM PPI inh inactive.
For COc1ccccc1N(C)c1cc2c(c3c1ccn3C)C1CCC2C1 (stereo unspecified) the results were Pf apPOL block inactive and mHTT-CaM PPI inh 83.
Screening COc1ccc(-c2cc(C(F)(F)F)n3nc(C(=O)O)c(Cl)c3n2)cc1 returned Pf apPOL block inactive and mHTT-CaM PPI inh 64.

Bioassay records from PubChem.
